In PubChem BioAssay (Tox21):
Inconclusive results are not listed. Active and inactive are the calls of the source. Calls follow the shape of the full dose curve.

Experiments:
[1] = target: Acetylcholinesterase (Homo sapiens) (UniProt P22303); experiment: Acetylcholinesterase (AChE) small molecule antagonists: colormetric cell-based qHTS assay (AID 1347395); also: nearly all actives have a fitted effect of over 30% in size; also: potency is read from the fitted curve at half-maximal effect
How it was run: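 SH-SY5Y cells, plated overnight at 37 C, were exposed to compounds for 30 min at 37 C and 5% CO2. Acetylthiocholine plus DTNB was then added, and thiocholine from endogenous AChE was quantified colorimetrically after 90 min at 37 C.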

[2] = target: Acetylcholinesterase (Homo sapiens) (UniProt P22303); experiment: Acetylcholinesterase (AChE) small molecule antagonists: enzyme-based qHTS assay (AID 1347397); conditions: Potency: AChE enzyme activity inhibition; outcome: AChE enzyme activity inhibition; also: nearly all actives have a fitted effect of over 55% in size; also: potency is read from the fitted curve at half-maximal effect
How it was run: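 Absorbance-based detection of thiocholine with DTNB served as the read-out. Recombinant human AChE was exposed to compound for 30 min at RT before a 10 min RT incubation with acetylthiocholine.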

[3] = target: Acetylcholinesterase (Homo sapiens) (UniProt P22303); experiment: Acetylcholinesterase (AChE) small molecule antagonists: fluorescence cell-based qHTS assay (AID 1347398); conditions: Potency: AChE activity; outcome: AChE activity; also: nearly all actives have a fitted effect of over 50% in size; also: potency is read from the fitted curve at half-maximal effect
How it was run: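 Fluorimetric cell-based assay: intact SH-SY5Y cells, 30 min compound preincubation at 37 C, acetylthiocholine substrate with thiol probe Thiolite Green, 40 min RT development, fluorescence 490/520 nm.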

[4] = target: Acetylcholinesterase (Homo sapiens) (UniProt P22303); experiment: Acetylcholinesterase (AChE) small molecule antagonists: enzyme-based qHTS assay with human liver microsomes (AID 1347399); conditions: Potency: qHTS inhibition; outcome: qHTS inhibition; also: nearly all actives have a fitted effect of over 60% in size
How it was run: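 Recombinant human AChE (50 mU/mL in the enzyme mix) and human liver microsomes (0.25 mg/mL final) were preincubated with compound and NADPH (0.25 mg/mL final) for 30 min at 37 C. Acetylthiocholine/DTNB was then added; thiocholine was read colorimetrically after 10 min at room temperature.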

Measured: Potency

Chain of Acetylcholinesterase (Homo sapiens) (P22303 whole entry, looked up): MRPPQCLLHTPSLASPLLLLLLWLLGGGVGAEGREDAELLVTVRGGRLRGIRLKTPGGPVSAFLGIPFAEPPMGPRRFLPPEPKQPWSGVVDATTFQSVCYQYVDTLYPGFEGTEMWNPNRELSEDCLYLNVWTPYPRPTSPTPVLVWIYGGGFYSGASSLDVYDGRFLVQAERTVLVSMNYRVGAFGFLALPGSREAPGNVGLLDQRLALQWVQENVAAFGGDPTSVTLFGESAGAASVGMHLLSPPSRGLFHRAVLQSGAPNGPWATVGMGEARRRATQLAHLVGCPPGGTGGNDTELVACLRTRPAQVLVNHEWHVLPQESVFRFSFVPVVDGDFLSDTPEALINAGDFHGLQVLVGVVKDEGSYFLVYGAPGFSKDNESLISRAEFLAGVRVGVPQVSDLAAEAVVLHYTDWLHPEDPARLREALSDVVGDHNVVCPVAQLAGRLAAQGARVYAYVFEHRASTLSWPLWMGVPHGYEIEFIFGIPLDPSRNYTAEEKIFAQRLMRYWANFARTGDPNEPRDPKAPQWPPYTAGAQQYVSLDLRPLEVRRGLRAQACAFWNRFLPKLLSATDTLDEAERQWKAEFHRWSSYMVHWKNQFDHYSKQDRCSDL

COC(=O)C(C)O (stereo not given)
inactive: all assays above

CCCc1ncc(C(=O)O)s1
inactive: all assays above

CCCCCCCCCCCCCCC(=O)NC(CO)CCCCCCCCCCCCCC (stereo not given)
inactive: all assays above

NS(=O)(=O)c1cc(C(=O)O)cc(N2CCCC2)c1Oc1ccccc1
inactive: all assays above

C/C=C(\C)C=O
inactive: all assays above

CCCC/C=C\CCCCCCCCCC=O
inactive: all assays above

C=C[C@](C)(O)CC[C@@H]1[C@@]2(C)CCCC(C)(C)[C@@H]2CC[C@@]1(C)O
inactive: all assays above

CC1CC(C)C(=O)C1=O (stereo not given)
inactive: all assays above

CCCCCC1CCC(=O)O1 (stereo not given)
inactive: all assays above

O=C(c1ccccc1)c1ccc(O)cc1O
inactive: all assays above

Clc1ccccc1C(c1ccccc1)(c1ccccc1)n1ccnc1
inactive: all assays above

Fc1ccc([C@@H]2CCNC[C@H]2COc2ccc3c(c2)OCO3)cc1
inactive: all assays above

O=C(O)c1c(Cl)ccc(Cl)c1Cl
inactive: all assays above

CC(=O)SCc1ccco1
inactive: all assays above

OC[C@H]1O[C@@H](Oc2ccc(O)cc2)[C@H](O)[C@@H](O)[C@@H]1O
inactive: all assays above

O=C1CCC(=O)O1
inactive: all assays above

CC(=O)OCC=C(C)C
inactive: all assays above

CC(C)[C@H](N)C(=O)OCCOCn1cnc2c(=O)[nH]c(N)nc21
inactive: all assays above

c1ccc2c(c1)CCc1ccccc1N2
inactive: all assays above

CCOC(=O)/C=C\C(=O)OCC
inactive: all assays above

CCCCCCCCCCOS(=O)(=O)O
inactive: all assays above

O=C1CCCc2c(O)cccc21
inactive: all assays above

O=[N+]([O-])c1ccc(O)cc1
inactive: all assays above

C=C(C)CC(C)(C)C
inactive: all assays above

Nc1nc2c(ncn2COC(CO)CO)c(=O)[nH]1
inactive: all assays above

Clc1ccc(C(c2ccccc2Cl)C(Cl)Cl)cc1 (stereo not given)
inactive: all assays above

COC(=O)OC
inactive: all assays above

Cn1c([N+](=O)[O-])cnc1COC(N)=O
inactive: all assays above

CCCCCCCCCCn1cc[n+](CCCCCCCCCC)c1C
active: [1] 79.8 µM | [2] 35.6 µM | [3] 40 µM
inactive: [4]

Cc1cc(C)cc(O)c1
inactive: all assays above
